This is a sample that favours compounds with a hit; in the whole collection about 14% have one here.
Pf growth 48h: P. falciparum growth inhibition at 48 hours (one generation) | AID 504832 | Potency, µM (doses to about 28.7 µM), for the others: at the top dose activity change, negative = inhibition, actives largely listed as inhibitors | 310,000 compounds, 5.9% hits | P. falciparum luciferase growth in erythrocytes, 48 h; also: potency is read from the fitted curve at half-maximal effect
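Erythrocytes infected with P. falciparum carrying an integrated firefly luciferase reporter (2% hematocrit, 0.1% parasitemia final) were exposed to compounds in RPMI 1640 with 0.5% Albumax at 37 C, 5% CO2. Growth inhibition was scored as reduced luminescence.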
FBPA Giardia inh: inhibitors of Giardia lamblia fructose-1,6-bisphosphate aldolase; A8B2U2; purified Giardia FBPA; Potency, µM (top dose mostly 59.6 µM), without a hit: at the top dose activity, negative = inhibition, hits mostly inhibitors; 290,000 compounds, 0.71% hits; also: potency is read from the fitted curve at half-maximal effect; nearly all actives have a fitted effect of over 55% in size
Target sequence (A8B2U2 whole entry, looked up): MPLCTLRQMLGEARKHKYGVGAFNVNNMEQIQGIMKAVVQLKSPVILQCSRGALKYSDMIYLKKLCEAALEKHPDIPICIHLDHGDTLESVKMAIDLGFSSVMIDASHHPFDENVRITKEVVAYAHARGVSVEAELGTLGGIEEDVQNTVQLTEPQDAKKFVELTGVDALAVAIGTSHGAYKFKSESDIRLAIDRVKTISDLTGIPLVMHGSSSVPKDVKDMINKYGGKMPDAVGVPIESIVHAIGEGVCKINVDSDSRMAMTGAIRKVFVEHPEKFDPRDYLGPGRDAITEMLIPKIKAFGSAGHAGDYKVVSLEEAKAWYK
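40 nM FBPA preincubated 10 min at RT with compound (up to 57.5 uM final), then substrate plus GAPDH/TPI/NAD/arsenate coupling and diaphorase/resazurin added. Fluorescence read after 20 min at RT, 525/598 nm.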
Pf growth 96h: inhibits malaria parasite growth, 96 h. P. falciparum luciferase reporter growth, 96 h. Potency, µM (titrated, usually from 28.7 µM), inactives show top-dose activity change, negative = inhibition, usual class: inhibitors. 320,000 compounds, 6.9% hits; also: potency is read from the fitted curve at half-maximal effect
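P. falciparum expressing integrated firefly luciferase grown in erythrocytes (2% hematocrit, 0.05% parasitemia final) with compounds for 96 hours at 37 C, 5% CO2. Growth inhibition read as loss of luminescence after adding luciferase detection reagent.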
Sm TGR inh: S. mansoni TGR enzyme inhibition | purified TGR, DTNB reduction, TNB absorbance 405 nm | Potency, µM (highest dose often 114 µM), for the others: at the highest dose activity change, negative = inhibition, hits mostly inhibitors | 360,000 compounds, 3% hits; also: potency is read from the fitted curve at half-maximal effect; nearly all actives have a fitted effect of over 60% in size
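Kinetic colorimetric format: TGR-catalysed, NADPH-driven DTNB reduction monitored via TNB absorbance. Enzyme dispensed at 20 nM; compound exposure 15 min at room temperature before reaction start.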
HCMV inh: blocks human cytomegalovirus replication; HFF cells, HCMV-luciferase reporter, 72 h; active compounds read low; activity change, negative = inhibition, % at 57.5 µM; 410,000 compounds, 4.5% hits; in the data active = activity change below about -60%; inconclusive = no clear call, values can overlap the other calls; inactive = above about -39%
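Two compound doses tested in HFFs infected with HCMV-luciferase, MOI 1 PFU/cell, 72 h at 37C. Lysate luminescence read with OneGlo; data normalized against buffer-only and 10uM Salinomycin inhibitor controls.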
An asterisk follows results filed as active; ? = inconclusive; . = no result given; + = active, no number. Unless noted, calls follow the shape of the dose curve; as a rule, active = well fitted curve in the direction sought with a large enough effect; inconclusive = small, poorly fitted or top-dose-only effect, or another doubt; inactive = no such curve, though single readings can be large; an effect the other way counts as inactive or inconclusive. % is scaled to controls: 0 for no effect and ±100 for the full control effect.

SMILES	Pf growth 48h	FBPA Giardia inh	Pf growth 96h	Sm TGR inh	HCMV inh
CCCCn1c(N)c(N(CC(C)C)C(=O)C(C)SCc2nc3sc(C)c(C)c3c(=O)[nH]2)c(=O)[nH]c1=O (stereo not drawn)	12µM*	.	7%	-17%	-19
CC(C)(C)c1ccc(C(=O)Nc2ccc(O)c3c(=O)cc(-c4ccccc4Cl)oc23)cc1	?	-2%	?	-10%	3
O=S(=O)(Nc1ccccc1)c1ccc(S(=O)(=O)N2CCCC2)cc1	?	.	?	-22%	-3
CCOC(=O)C1(CCOc2ccccc2)CCN(Cc2ccc(OC)c(O)c2)CC1	?	2%	-24%	-1%	43
CCOC(=O)C1CCCN(C(=O)c2ccc3c(c2)N(C)C(=O)/C(=C/c2ccccc2Cl)S3)C1 (stereo not drawn)	?	.	0.41µM*	-7%	-28
CCN(CC)C(=O)C1CCCN(c2ccc([N+](=O)[O-])cc2[N+](=O)[O-])C1 (stereo not drawn)	-5%	1%	3%	-9%	?
Cc1cccc(C)c1NC(=O)C1(C)CSCC(=O)N1CCc1c[nH]c2ccccc12 (stereo not drawn)	.	.	.	.	28
CCOC(=O)/C=C/[C@@H](CC(C)C)NC(=O)C(F)(F)F	.	.	.	.	-4
COC(=O)C1=C(N)N(c2ccccc2C(F)(F)F)C2=C(C(=O)CCC2)C1c1ccc2c(c1)OCO2 (stereo not drawn)	3.7µM*	.	7.4µM*	-4%	?
O=c1c2cc3c(cc2n(Cc2ccccc2)c(=O)n1Cc1nc(-c2ccccc2)no1)OCO3	.	.	.	20%	-12
CSc1nnc(-c2ccccc2)o1	42%	1%	10%	-1%	-1
Cc1cc(C)n2nc(C(=O)Nc3ccc(S(=O)(=O)N4CCCC4)cc3)nc2n1	128%	2%	2.3µM*	1%	-22
Cc1ccc(C)c(CN2CCC(CNC(=O)Nc3ccc(C)c(C)c3)CC2)c1	4.1µM*	3%	14%	3%	-8
CCCC(=O)OCc1cnc(C)c2oc(=O)c(C(=O)Nc3ccccc3)cc12	.	.	.	0%	5
CN(C)C(=O)CSc1nc2ccc(N3C(=O)c4ccccc4C3=O)cc2s1	34%	2%	4%	-12%	-65*
CC(=O)Nc1ccc(S(=O)(=O)Nc2nccc(/C=C/c3ccc(Cl)cc3)n2)cc1	23%	5%	?	9%	-73*
O=C(c1ccc(C(F)(F)F)cc1)C1CCCN(C(=O)CN2CCCC2=O)C1 (stereo not drawn)	-2%	-21%	14%	1%	-15
CC(C)(C)OC(=O)N[C@@H](Cc1ccccc1)C(=O)N1CCC(C(=O)N[C@@H](Cc2c[nH]c3ccccc23)C(=O)O)CC1	-18%	-5%	?	-17%	-2
Cc1ccc(-c2ccccc2[C@@H]2C[C@H]3CN(C)C(=O)[C@]34CCCN24)o1	-4%	4%	-12%	9%	40
O=C(CN1CCC(NC(=O)C2CCCCC2)CC1)Nc1cccc(F)c1	-12%	0%	22%	-6%	-18
CC1=CC2(O)OCCN(CCO)C2=CC1=O (stereo not drawn)	-7%	?	-15%	20µM*	?
COc1ccc(C(C)=O)cc1COC(=O)CSCC(=O)Nc1ccc(C)cc1	?	.	30%	35µM*	-16
C[C@@H]1COc2cccc(N3CCCC3)c2S(=O)(=O)N1	.	.	.	.	3
CCNS(=O)(=O)c1ccc(CCC(=O)Nc2cc(Cl)ccc2Oc2ccccc2)cc1	?	-6%	8.3µM*	-3%	?
CCOc1ccccc1CNC(=O)c1ccc(NC(=O)N2CCSc3ncccc32)cc1	.	.	.	0%	+
Cc1nc(NS(=O)(=O)c2ccccc2)sc1NC(=O)Nc1ccccc1	?	3%	?	.	-25
CCOC(=O)N1CCC(NC(=O)CS(=O)(=O)Cc2nc(-c3cccc(Cl)c3)oc2C)CC1	14%	5%	?	35µM*	-60*
CCOc1ccccc1NC(=S)N1CCC(NC(=O)NC23CC4CC(CC(C4)C2)C3)CC1	-1%	10%	?	12%	18
Cn1c(=NC(=O)c2ccc(F)cc2)sc2cc(Br)ccc21	.	.	.	7%	0
COC(=O)[C@]1(C)N[C@H](CN(C)C(=O)Nc2ccc(C)cc2)[C@@H]2C(=O)N(C)C(=O)[C@@H]21	.	.	.	.	1

From PubChem BioAssay
